Source: PubChem (National Center for Advancing Translational Sciences (NCATS))
An excerpt weighted towards active compounds, which were near 1% of everything screened.
TrxR1 inh – qHTS Assay for Inhibitors of Mammalian Selenoprotein Thioredoxin Reductase 1 (TrxR1): qHTS; recombinant rTrxR1, NADPH fluorescence consumption, selenite substrate; Potency, µM (highest dose often 114 µM), for inactives: top-dose activity change, negative = inhibition, most hits filed as inhibitors; 390,000 compounds, 1% hits; AID 588453, 2011; further: nearly all actives have a fitted effect of over 65% in size
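Rat TrxR1 (90 nM in the dispensed reagent) was pre-reduced with 400 uM NADPH for 5 min at room temperature, then incubated with compound for 15 min. After 400 uM selenite was added, NADPH fluorescence (Ex 340/Em 450 nm) was followed for 8 min.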
TrxR1 substrate – qHTS Assay for Substrates of Mammalian Selenoprotein Thioredoxin Reductase 1 (TrxR1): qHTS | Thioredoxin reductase 1, cytoplasmic (Rattus norvegicus), O89049 | purified TrxR1 substrate turnover, NADPH consumption readout | Potency, µM (titrated, usually from 114 µM), for inactives: at the top dose activity change, negative = substrate turnover | 390,000 compounds, 0.01% hits | AID 588456, 2011; further: nearly all actives have a fitted effect of over 50% in size
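Rat TrxR1, dispensed at 90 nM, was prereduced with 400 uM NADPH (final) for 5 min at ~22 deg C, then incubated with compound 15 min before 400 uM selenite. A first-read NADPH fluorescence drop versus no-compound background flagged substrates.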
RGS4 inh – Inhibitors of Regulator of G Protein Signaling (RGS) 4: qHTS; Potency, µM (highest dose often 114 µM), for the others: at the highest dose activity change, negative = inhibition, usual class: inhibitors; Transcreener GDP fluorescence polarization, RGS4-accelerated GTP hydrolysis; AID 504845, 2011; 390,000 compounds, 0.039% hits; Regulator of G-protein signaling 4 (Homo sapiens), P49798; further: nearly all actives have a fitted effect of over 75% in size
Target sequence (P49798 whole entry, looked up): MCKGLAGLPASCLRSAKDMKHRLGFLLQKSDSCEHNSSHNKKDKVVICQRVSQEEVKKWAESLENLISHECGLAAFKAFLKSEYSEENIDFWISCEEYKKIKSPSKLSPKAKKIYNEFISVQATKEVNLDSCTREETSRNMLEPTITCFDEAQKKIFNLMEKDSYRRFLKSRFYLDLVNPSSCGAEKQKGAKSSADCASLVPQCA
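MLSMR compounds (23 nl, pin-transferred) preincubated 10 min at room temperature with a 500nM (2x) first reagent, then RGS4 at 900nM (2x) plus Transcreener GDP mix added; fluorescence polarization (620/688 nm) read before and after 90 min at 30 °C.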
GALK inh – qHTS Assay for Inhibitors of Human Galactokinase (GALK); P51570; Purified GALK, Kinase-Glo residual ATP luminescence; Potency, µM (doses to about 57.5 µM), for the others: top-dose activity change, negative = inhibition, actives largely listed as inhibitors; 270,000 compounds, 0.007% hits; AID 1868, 2009
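GALK at 5 nM final was combined with compound, 35 uM ATP and 100 uM galactose in HEPES pH8.0 with MgCl2 and DTT. The reaction ran one hour at room temperature before luminescent ATP detection.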
USP2a block – qHTS Assay for Inhibitors of Ubiquitin-specific Protease USP2a Using CHOP2 as the Reporter | Ubiquitin carboxyl-terminal hydrolase 2 (Homo sapiens), O75604 | USP2 core, Ub-CHOP2 coupled fluorogenic reporter, 485/531 | Potency, µM (doses to about 38.3 µM), for the others: at the highest dose activity change, negative = inhibition, most hits filed as inhibitors | 330,000 compounds, 0.01% hits | AID 463254, 2010;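 further: plate controls were DMSO wells for no effect and full inhibition by NEM control for full effect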
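USP2 core (10nM final) preincubated 30min RT with compound in 20mM Tris-HCl pH 8.0, 2mM CaCl2, 2mM beta-mercaptoethanol, 0.05% CHAPS; 25nM Ub-CHOP2 plus 25nM reporter substrate added, fluorescence (Ex485/Em531) read after 60min.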
Eya2 phos inh – qHTS Assay for Inhibitors of the Phosphatase Activity of Eya2; 330,000 compounds, 0.006% hits; Potency, µM (series often up to 76.9 µM), without a hit: at the top dose activity, negative = inhibition, hits mostly inhibitors; AID 488837, 2010; recombinant Eya2, OMFP fluorescence dephosphorylation (OMFP is methylfluorescein phosphate)
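Eya2 (0.2 uM) preincubated 10 min at ambient with compound, then OMFP substrate added at 50 uM; 10 min reaction in 50 mM HEPES pH 7.5, 50 mM NaCl, 5 uM MgCl2, 0.05% BSA, 1 mM DTT. Fluorescence read at Ex 485/Em 525 nm.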
An asterisk follows results filed as active; i = inactive; ? = inconclusive; . = no result shown; ! = repeats disagree; [ ] = another dose, or the depositor's remark. The call rests on the fitted dose curve; in most records, active means well fitted curve in the direction sought with a large enough effect; inconclusive means small, poorly fitted or top-dose-only effect, or another doubt; inactive means no such curve, though single readings can be large; an effect the other way counts as inactive or inconclusive. Unless noted, on the % scale 0 is the no-effect control and ±100 the full control effect; potency means the concentration at half of the fitted maximal effect.

SMILES	TrxR1 inh	TrxR1 substrate	RGS4 inh	GALK inh	USP2a block	Eya2 phos inh
O=C(CBr)c1ccc(Oc2ccc(C(=O)C[n+]3ccccc3Cl)cc2)cc1	-15%	5%	.	.	.	.
CCC(=O)NC(=S)Nc1c(C)cc(Br)cc1C	28µM*	3%	-28%	-2%	3%	7%
CCOc1ccccc1NC(=O)Cn1nc(-c2ccco2)ccc1=O	32µM*	3%	2%	-1%	2%	-22%
O=C(CCS(=O)(=O)c1nc(-c2cccs2)cc(C(F)(F)F)n1)Nc1cccc(O)c1	18µM*	9%[2.29 µM]	-40%	.	.	.
Cc1ccc(S(=O)c2snnc2C)cc1 (stereo not drawn)	18%	5%	-7%	-1%	5%	-4%
COc1ccc(C(=O)C[n+]2ccccc2Cl)cc1	-15%	22%	.	.	.	.
CCOC(=O)c1ccc(N=Cc2nc(-c3ccccc3)oc2OC(C)=O)cc1	2µM*	-2%	-37%	-2%	2%	-2%
Cc1cc(C)c2c(n1)NCCC2	13%	82%	.	.	.	.
Cn1nnnc1Sc1ncnc2scc(-c3ccccc3)c12	7%[11.4 µM]	9%[11.4 µM]	-12%	-4%	1%	-1%
COc1ccc(NC(=O)CN(C)CC(=O)c2[nH]c(C)c(C(C)=O)c2C)cc1	-15%	-1%	-23%	.	1%	-18%
CCN(CC)c1ccc(NC2=C(Cl)C(=O)c3ccccc3C2=O)cc1	2.5µM*	-11%	-22%	3%	2%	0%
C/C(CCc1oc2c(Br)cc(Br)cc2c1-c1ccc(C)o1)=N\O	25µM*	4%	?	-3%	3%	-2%
COc1ccc(CN2COc3ccc4c(C)cc(=O)oc4c3C2)cc1	-85%	i	4%	.	.	.
CN(C)c1cccc2c(C=C(C#N)C#N)ccc(N(C)C)c12	25µM*	-11%	-2%	2%	4%	-7%
COc1ccccc1C(=O)NCCC(=O)N(Cc1ccco1)Cc1cccs1	?	-7%	5%	4%	-6%	10%
O=C(c1cccc(Cl)c1Cl)N(Cc1ccco1)Cc1cccs1	13µM*	1%	?	.	.	.
CC1=C(C#N)C(=O)NC(=O)/C1=C\c1ccc(-c2ccc(C)cc2[N+](=O)[O-])o1	16µM*	2%[57.1 µM]	?	-5%	1%	-23%
Brc1ccc(C=C2C=c3ccccc3=C2)cc1	35µM*	-3%	.	.	.	.
Cc1ccc(/C=N/NC(=O)c2ccc(-c3ccccc3)cc2)o1	23%[57.1 µM]	5%[57.1 µM]	2%	11%	0%	2%
COc1cc2nc(C#N)nc(N)c2cc1OC	13%	8%	.	.	.	.
CCOc1ccccc1CNc1ccc(O)cc1	?	-7%	?	0%	-1%	6%
N#C/C(=C/c1ccc(-c2ccc(S(N)(=O)=O)cc2)o1)c1nc2ccccc2s1	89µM*	-8%	-24%	1%	0%	-3%
COc1cccc(CN2c3ccc(Br)cc3C(=O)CS2(=O)=O)c1	2.2µM*	-2%	-8%	.	-2%	1%
Cc1ccccc1Nc1nc(CSc2nnc(-c3ccoc3C)n2C)cs1	50µM*	-7%	-32%	3%	3%	-3%
